Only some compounds are listed: those with a hit (about 3.4% of all), similar ones and a draw of the others.
MITF inh: MITF inhibitors, primary screen, biochemical, AlphaScreen, human; actives 0.91% (n = 650,000); AlphaScreen MITF homodimerization, bead proximity signal; inhibition, % at 2.6 µM; in the data active means inhibition above about 50%;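 further: 0% = vehicle wells with protein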
GPR151 activ: activators of human GPR151, primary screen, cell-based, PathHunter beta-arrestin, luminescence | G-protein coupled receptor 151 (Homo sapiens), Q8TDV0 | PathHunter beta-arrestin GPR151 cells | activation, % at 11.2 µM | actives 1% (n = 650,000) | AID 1508602, 2020; in the data active means activation above about 4.9%;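 further: 0% = median of compound wells and 100% = cells with positive control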
Target sequence (Q8TDV0 whole entry, looked up): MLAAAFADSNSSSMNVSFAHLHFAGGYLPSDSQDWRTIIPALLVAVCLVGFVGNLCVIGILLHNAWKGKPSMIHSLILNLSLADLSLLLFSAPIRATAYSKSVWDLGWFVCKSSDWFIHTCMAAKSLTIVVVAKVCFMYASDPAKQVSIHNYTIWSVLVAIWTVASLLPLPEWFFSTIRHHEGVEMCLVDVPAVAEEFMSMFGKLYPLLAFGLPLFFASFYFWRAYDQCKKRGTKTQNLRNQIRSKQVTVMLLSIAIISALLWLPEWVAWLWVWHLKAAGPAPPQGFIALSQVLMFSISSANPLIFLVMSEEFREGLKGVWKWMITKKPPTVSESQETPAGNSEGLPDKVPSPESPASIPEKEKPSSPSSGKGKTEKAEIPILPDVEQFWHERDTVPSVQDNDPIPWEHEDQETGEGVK
FBW7 activator: FBW7 E3 ligase activators, primary screen, biochemical, AlphaScreen, human | F-box/WD repeat-containing protein 7 (Homo sapiens), Q969H0 | AlphaScreen FBW7–phospho-cyclin E peptide binding, activator screen | normalized activity (activation), % at 26.1 µM | actives 0.13% (n = 650,000); in the data active means normalized activity above about 1.9%;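 further: purified mutant Fbw7 with reduced substrate affinity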
TEAD-YAP inh: TEAD-YAP interaction inhibition, primary screen, TEAD-YAP interaction inhibitor project, luminescence, HEK-TIYL cells; TEAD-Gal4/YAP UAS-luciferase luminescence; AID 1259422, 2018; actives 1.4% (n = 640,000); inhibition, % at 9.12 µM; in the data active means inhibition above about 32%;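 further: 0% = median of test compound wells and 100% = reference inhibitor wells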
Starred values were filed as active, the others as inactive; ! = not active in a repeat.

SMILES	MITF inh	GPR151 activ	FBW7 activator	TEAD-YAP inh
C=CCN1C(=O)NC(=O)/C(=C\c2cc(Br)ccc2OC)C1=O	0	3	-1	5
O=C(CSc1nnc(Nc2ccccc2F)s1)NNC(=O)c1cccs1	-7	-10	0	-10
O=C(CCCN1CC=C(n2c(=O)[nH]c3ccccc32)CC1)c1ccc(F)cc1	0	-1	1.9*!	-4
C(=N/Nc1nnc2c(n1)[nH]c1ccccc12)/c1c[nH]c2ccccc12	1	0	1	-2
COc1ccc(S(=O)(=O)Nc2ccc(OC)c(OC)c2)cc1Cl	-2	2	0	38*
Fc1ccccc1-c1cnn2c(NCCc3cccnc3)ccnc12	-5	-2	0	91*
Cc1c(NC(=S)NC(=O)C(C)(C)C)cccc1C(=O)O	4	1	0	-16
CCC(=O)N1CCCc2ccc(NS(=O)(=O)c3ccc(OC)c(F)c3)cc21	10	2	0	58*
Cc1cc(Nc2ccc([N+](=O)[O-])cc2)n2ncnc2n1	-2	1	0	-5
Cc1ccc(/C(O)=C2\C(=O)C(=O)N(c3ccccn3)C2c2ccc(C(C)(C)C)cc2)cc1 (configuration not stated)	-9	-1	0	44*
COc1cc(Nc2nc(C)nc3sc(C)c(C)c23)cc(OC)c1	-11	1	0	21
CC(Oc1ccccc1F)C(=O)Nc1cccc(-c2ccc(N3CCOCC3)nn2)c1 (configuration not stated)	16	-2	0	42*
O=c1[nH]c(=O)n(-c2ccccc2)c(O)c1/C=N/n1cnnc1	17	1	0	-11
CCOCC(=O)Nc1cc(-c2cn3nc(OC)ccc3n2)ccc1F	-10	-6	0	68*
CCn1c2ccccc2c2cc(CN3CCN(C(=O)c4ccc(OC)cc4)CC3)ccc21	48	1	0	7
Cc1ccnc(SCc2cc(=O)c(OC(=O)c3cc(Cl)ccc3Cl)co2)n1	9	-1	0	7
COc1cccc(C2C=C(c3ccc(C)cc3)Nc3nnnn32)c1 (configuration not stated)	4	0	0	32*
CCC(CO)NC(=O)/C=C/c1cn(-c2ccccc2)nc1-c1ccc2c(c1)OCCO2 (configuration not stated)	-15	0	0	2
O=C(CC1(O)C(=O)N(Cc2ccccc2)c2ccccc21)c1ccccc1O (configuration not stated)	15	0	1	0
COc1cc(/C=N/Nc2nc3c(c(=O)[nH]c(=O)n3C)n2CC(C)O)ccc1O (configuration not stated)	7	-2	0	0
COc1cc([N+](=O)[O-])cc(/C=N/NC(=O)c2ccccc2[N+](=O)[O-])c1O	65*	2	-1	-15
Nc1sc2ccccc2[n+]1CC(=O)c1ccccc1	25	-9	2.4*	75*
O=C1CCCN1CCCNc1nc(Nc2nccc3ccccc23)nc2c1ncn2-c1ccsc1	-1	2	0	59*
CC(C)Oc1ccc(C(=O)Nc2nccs2)cc1	13	-5	0	52*
CN(C)Cc1c(C(=O)N/N=C/c2ccc(O)cc2O)nnn1-c1nonc1N	15	0	-1	24
SMILES	MITF inh	GPR151 activ	FBW7 activator	TEAD-YAP inh
COc1ccccc1NC(=O)c1ccc(SCC(=O)NCc2ccccc2)c([N+](=O)[O-])c1	1	0	0	3
Cc1ccoc1C(=O)N1CCC(Oc2ccc(C(=O)NCCc3ccccc3)cc2)CC1	-16	1	0	83*
CCOC(=O)c1c(-c2ccccc2)oc2ccc(NS(=O)(=O)c3ccc(OCC)cc3)cc12	-22	0	0	57*
COc1cc(CO)ccc1OCc1cccc(C(=O)O)c1	9	-10	0	74*
Cc1cc(NCCOc2ccccc2)nc(-c2cccs2)n1	40	0	0	-15
COc1ccc(NC2=CC(=O)CC(c3ccccc3)C2)c(OC)c1 (configuration not stated)	16	0	1	48*
CCC(CO)NC(=O)c1cnc2sc3ccccc3n2c1=O (configuration not stated)	-3	-1	0	-15
CCN(CC)C(=O)Cn1cnc2sc(C(=O)Nc3nc4ccccc4s3)c(C)c2c1=O	-7	0	0	80*
CCc1ccc2oc(-c3ccc(N)cc3O)nc2c1	0	-2	0	69*
CC(c1ccccc1)N1COc2c(cc(Cl)c3cccnc23)C1 (configuration not stated)	64*	2	-1	48*
Cc1sc(NC(=O)c2ccc(S(=O)(=O)N(C)C)cc2)nc1-c1ccccc1	-2	0	0	41*
CCn1c(=O)cc(N2CCN(c3cccc(Cl)c3)CC2)[nH]c1=O	-6	0	0	68*
O=C1NC(=O)C(=Cc2cc(Br)c(I)o2)C(=O)N1	59*	-1	-1	2
CN1CC=C2C(C#N)=C(N)C(C#N)(C#N)C(c3cccc(F)c3F)C2C1 (configuration not stated)	10	-1	0	-3
CCn1nnc2c(Nc3cccc(C)c3)ncnc21	-1	-3	0	-61
CCCNc1ccc2ncc(-c3ccc(O)cc3)n2n1	-27	-1	0	77*
O=C(Nc1ccccc1Cl)c1cc2c(=O)oc3ccccc3c2s1	8	1	0	0
COc1ccc(C(=O)c2cc([N+](=O)[O-])ccc2N2CCOCC2)cc1	-6	1	0	60*
Cc1cccc(N2C(=O)NC(=O)/C(=C\c3cccc(O)c3)C2=O)c1	4	1	0	-3
O=C(O)c1ccccc1NC(=O)C1CCCN(S(=O)(=O)c2cccc3nsnc23)C1 (configuration not stated)	3	1	0	28
Cc1cc(C)n2nc(N)nc2n1	8	0	0	3
Cc1c2oc3c(C)ccc(C(=O)N[C@@H]4C(=O)N[C@H](C(C)C)C(=O)N5CCC[C@H]5C(=O)N(C)CC(=O)N(C)[C@@H](C(C)C)C(=O)O[C@@H]4C)c3nc-2c(C(=O)N[C@@H]2C(=O)N[C@H](C(C)C)C(=O)N3CCC[C@H]3C(=O)N(C)CC(=O)N(C)[C@@H](C(C)C)C(=O)O[C@@H]2C)c(N)c1=O	5	0	0	96*
O=C(c1ccc(S(=O)(=O)Cc2cccc(F)c2)c([N+](=O)[O-])c1)N1CCC(Cc2ccccc2)CC1	-7	1	0	6
CC(C)N(CCC#N)S(=O)(=O)c1cccc2nsnc12	-4	-1	0	7
CCCCOc1cccc(NS(=O)(=O)c2cccc3c(S(=O)(=O)Nc4cccc(OCCCC)c4)cccc23)c1	0	-1	0	-17
SMILES	MITF inh	GPR151 activ	FBW7 activator	TEAD-YAP inh
CN(C)c1ccc(N=Cc2c[nH]c3ccccc23)cc1	11	-1	-1	68*
O=C(CCc1ccccc1)NC(=S)Nc1cccc(S(=O)(=O)N2CCCC2)c1	-7	1	0	47*
O=C(N/N=C/c1cccnc1)c1cc(Br)ccc1OCc1ccccc1	23	-2	0	33*
Cc1ccc(C(=O)CCC(=O)Nc2cc(C)[nH]n2)cc1	8	2	0	21
CN(C)CCN(C(=O)c1ccc(Br)cc1)c1nc2c(F)cc(F)cc2s1	15	-1	1	5
C=C1C(=O)OC23C1CCC(C)C2CCC1(C)OC13 (configuration not stated)	-6	1	0	61*
CCCCCCCc1ccc(C(=O)Nc2nnc(-c3ccc(CCCCCCC)cc3)s2)cc1	0	-1	0	-6
COc1cccc(C(=O)Nc2ccc3nc(N4CCN(c5ncccn5)CC4)cc(C)c3c2)c1OC	12	2	0	43*

Screens as filed in PubChem BioAssay.
